Screening results (PubChem BioAssay)
In the library only some 9.2% were active in any assay of this set; here they are far more common.
FLuc modulator: firefly luciferase modulation, counter-screen for miR-21 project. purified FLuc, Km substrates, luminescence inhibition. Potency, µM (highest dose often 57.5 µM), for the others: at the highest dose activity change, negative = inhibition, actives largely listed as inhibitors. 360,000 compounds, 6.9% hits. AID 588342;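 note: plate controls were vehicle for no effect and reference inhibitor for full effect; nearly all actives have a fitted effect of over 55% in size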
Target sequence (P08659 whole entry, looked up): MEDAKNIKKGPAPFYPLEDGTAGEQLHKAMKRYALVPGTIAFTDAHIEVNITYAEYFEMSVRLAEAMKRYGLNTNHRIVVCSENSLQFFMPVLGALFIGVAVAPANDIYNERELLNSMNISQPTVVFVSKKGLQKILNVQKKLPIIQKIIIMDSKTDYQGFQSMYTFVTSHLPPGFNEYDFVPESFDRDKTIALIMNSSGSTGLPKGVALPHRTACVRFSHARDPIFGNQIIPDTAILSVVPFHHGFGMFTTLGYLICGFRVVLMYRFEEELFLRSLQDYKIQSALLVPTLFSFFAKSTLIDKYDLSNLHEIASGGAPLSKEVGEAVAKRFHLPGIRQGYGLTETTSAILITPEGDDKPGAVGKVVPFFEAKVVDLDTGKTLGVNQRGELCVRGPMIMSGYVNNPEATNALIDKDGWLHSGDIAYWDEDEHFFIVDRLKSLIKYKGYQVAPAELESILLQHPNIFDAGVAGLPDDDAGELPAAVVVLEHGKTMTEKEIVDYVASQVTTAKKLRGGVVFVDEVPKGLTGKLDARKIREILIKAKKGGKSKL
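Purified P. pyralis luciferase, 10 nM final, with Km-level 10 uM D-luciferin and 10 uM ATP in 50 mM Tris acetate pH 7.5, 10 mM Mg acetate, 0.01% Tween-20, 0.05% BSA; 6-point qHTS titration about 60 µM downward; luminescence read.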
SMN2 splice up: enhancers of SMN2 splice variant expression; 210,000 compounds, 2.8% hits; HEK293 SMN2-luciferase splicing reporter, luminescence, 30-36 h; Potency, µM (top dose mostly 46.1 µM), for the others: at the top dose activity change, positive = activation, usual class: activators; note: % of control where 0% means no effect; nearly all actives have a fitted effect of over 55% in size
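HEK293 cells carry an SMN2 […]–luciferase reporter in which exon 7 inclusion puts luciferase in frame. Cells were plated 10-12 h before compound addition, then incubated 30-36 h at 37C. ONE-Glo luminescence was read; sodium butyrate at 4.5 mM final served as control.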
NPC1 prom act: activators of NPC1 promoter. Huh7 NPC1 promoter luciferase reporter, 24 h. Potency, µM (highest dose often 9.22 µM), without a hit: top-dose activation, most hits filed as activators. 320,000 compounds, 2.4% hits. AID 485313; note: % of control where 0% means no effect; nearly all actives have a fitted effect of over 60% in size
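Luminescence read-out of NPC1 promoter-driven luciferase in stably transfected Huh7 cells; compounds delivered in DMSO and left 24 h at 37C, 5% CO2, qHTS titration format.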
ELG1 repair inh: inhibitors of ELG1-dependent DNA repair in HEK293T cells. AID 504467. Potency, µM (doses to about 46.1 µM), inactives show at the top dose activity change, negative = inhibition, usual class: inhibitors. 330,000 compounds, 2.3% hits. HEK293T ELG1-luciferase reporter, luminescence, 16 h; DNA damage induced by 5-fluorouridine; note: % is set by controls: 0 for no effect and ±100 for the full control effect; nearly all actives have a fitted effect of over 55% in size
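Luminescence from the luciferase reporter, measured 30 min after ONE-Glo reagent at room temperature, was the read-out. Beforehand, 2,000 cells per well were exposed for 16 hr at 37 °C to 5-fluorouridine together with compound or vehicle.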
ELG1 genotox: induces genotoxicity in HEK293T cells with luciferase-tagged ELG1 | AID 504466 | Potency, µM (doses to about 46 µM), inactives show top-dose activity change, positive = activation, most hits filed as activators | HEK293T ELG1-luciferase reporter, luminescence, 16 h | 330,000 compounds, 1.3% hits; note: % of control where 0% means no effect; nearly all actives have a fitted effect of over 60% in size
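ELG1-luciferase HEK293T cells, 2,000/well; compound pinned in; 16 hr, 37 °C, 5% CO2; ONE-Glo, 30 min RT; luminescence on CCD imager.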
Rab9 prom act: activators of Rab9 promoter; Huh7 Rab9 promoter-luciferase reporter, luminescence, 24 h; AID 485297; 320,000 compounds, 2.8% hits; Potency, µM (series often up to 9.22 µM), for inactives: at the top dose activation, negative = inhibition, usual class: activators; note: % of control where 0% means no effect; nearly all actives have a fitted effect of over 60% in size
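Luminescence from Amplite-detected luciferase (10 minutes, ambient) reports Rab9 promoter activation. Before that, stable Rab9-luciferase Huh7 cells (1500/well, reduced-serum OP-MEM I plus 10% FBS) were exposed to compound for 24 hours at 37C.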
Numbers without * were called inactive; ? = inconclusive; . = no result shown; [ ] = another dose, or the depositor's remark. Calls come from the whole dose curve; as a rule, active = well fitted curve in the direction sought with a large enough effect; inconclusive = small, poorly fitted or top-dose-only effect, or another doubt; inactive = no such curve, though single readings can be large; an effect the other way counts as inactive or inconclusive. Potency is the fitted concentration of half-maximal effect.

SMILES | FLuc modulator | SMN2 splice up | NPC1 prom act | ELG1 repair inh | ELG1 genotox | Rab9 prom act
COc1ccc(NC(=O)C2CCC2)cc1S(=O)(=O)Nc1cc(C)ccc1Br | . | . | . | 23.1µM* | -9.2% | .
CCn1c(C)nc2cc(C(=O)OC(C(F)(F)C(F)F)C(F)(F)C(F)F)ccc21 | 3.79µM* | -25.8% | ? | ? | 16.4µM* | ?
Cc1ccccc1OCC(=O)Nc1ccccc1C(=O)NC1CC1 | 3.9% | . | 11.1% | 5.17µM* | -12.8% | -2.9%
COc1ccc(Nc2cc(C)nc(NCc3ccccc3)n2)cc1 | -19.5% | . | -11.4% | 18.3µM* | -6.7% | -26.3%
Cc1c(C(=O)NCc2ccccn2)oc2ccc(S(=O)(=O)N3CCOCC3)cc12 | 0.6% | -10.1% | 0.7% | ? | -5.5% | -2.1%
COc1ccc(/C=C2\C(=O)ON=C2c2ccccc2)cc1OC | ? | . | -0.5% | 25.8% | ? | 1.6%
Cc1ccc(N2CCN(C(=O)c3nn(C)c4c3CS(=O)(=O)c3ccccc3-4)CC2C)cc1 (stereo not given) | ? | . | 0.5% | -6.7% | -4.9% | -18.5%
Cc1ccc(CNC(=O)CCCCn2c(=O)c3ccccc3n(Cc3c(C)cc(C)cc3C)c2=O)cc1 | 3.6% | -6.6% | . | . | . | .
O=C(NC1CCCC1)c1cc2ccccc2o1 | ? | . | 28.2% | ? | ? | ?
CCOC(=O)c1cc(S(=O)(=O)N2CCN(c3ccccc3OC)CC2)cn1C | 3.4% | . | 2.4% | -19.2% | -5.4% | -5.5%
CC(C)C(=O)Nc1cccc(NC(=O)c2cc3ccccc3o2)c1 | 6.01µM* | 17.8µM* | ? | ? | ? | ?
CCCN(C(=O)c1ccc(S(=O)(=O)N2CCCC2)cc1)C1CCS(=O)(=O)C1 (stereo not given) | 3.2% | . | -2.8% | -4.0% | 0.0% | -1.8%
Cc1nn(Cc2ccc(Cl)cc2)c(C)c1NC(=O)c1c(-c2ccccc2)noc1C | -1.7% | -15.3% | -2.1% | 13µM* | -8.1% | 2.9%
Cc1cc(C(=O)NCC(=O)Nc2ccc(F)c(F)c2)c(C)o1 | . | . | . | 4.8% | 2.9% | .
CCCC1(C(=O)OCC)NC(c2ccc(O)cc2)C2C(=O)N(c3cccc(C(C)=O)c3)C(=O)C21 (stereo not given) | 0.2% | . | -0.4% | 1.5% | 0.4% | 8.8%
O=C(OCC(=O)N1CCCC1)c1ccccc1O | 15.1µM* | . | 2.82µM* | ? | ? | ?
COc1cc2nc(NCCC(C)C)n3nc(-c4ccccc4)nc3c2cc1OC | -5.2% | -2.6% | . | . | . | .
CCOC(=O)C1=C(C)N(c2ccc(C)cc2)C(=O)/C1=C\c1ccc(O)c(OC)c1 | -11.3% | . | -13.2% | 0.0% | 2.5% | -7.8%
O=C(Nc1ccccn1)c1sc2cccc(F)c2c1Cl | 0.379µM* | 2.51µM* | ? | ? | ? | ?
C=CCc1cccc2cc(C(=O)O)c(=O)oc12 | 1.6% | -10.2% | -1.2% | 9.6% | 0.2% | 1.1%
C=CCn1c(-c2cc3c(s2)CCC(CC)C3)n[nH]c1=S (stereo not given) | 30.1µM* | 26.0% | 10.5% | ? | 0.0% | 28.3%
CCCCCn1nc(C)c(/C=N\NC(=O)c2cc(C)oc2C)c1C | 19µM* | 5.2% | 12.5% | ? | 2.2% | 12.3%
O=C(CSc1nnc(NC(=O)C2CC(=O)N(c3ccc(F)cc3)C2)s1)NCC1CCCO1 (stereo not given) | -0.2% | . | -1.6% | 9.6% | -2.2% | 3.0%
CCC(CC)CN1C(Nc2ccccc2)=NC[C@@H]1C | 4.9% | . | -3.4% | ? | 2.6% | -3.7%
Cn1c(=O)c2c(nc(N/N=C/c3cccnc3)n2Cc2ccc(F)cc2)n(C)c1=O | -0.2% | . | -3.2% | 2.3% | 1.1% | -0.2%
SMILES | FLuc modulator | SMN2 splice up | NPC1 prom act | ELG1 repair inh | ELG1 genotox | Rab9 prom act
Cc1ccc(OCCCn2c(=O)sc3ccccc32)cc1 | 16.9µM* | -1.3% | 15.8% | ? | 2.3% | 14.7%
Cc1ccc(C(CC(=O)c2ccco2)SCCO)cc1 (stereo not given) | 10.7µM* | -6.7% | 26.2% | ? | ? | 29.8%
N/C(COc1ncn(-c2ccccc2)n1)=N\S(=O)(=O)c1ccc(Cl)cc1Cl | 0.8% | ? | -0.6% | 16.4µM* | -7.8% | -9.5%
CCC(C)c1ccc(S(=O)(=O)N2CCN(C(=O)COc3ccc4c(C)cc(=O)oc4c3)CC2)cc1 (stereo not given) | -1.5% | -7.4% | 2.6% | 8.2µM* | -0.2% | 7.6%
O=C(COC(=O)c1cccc(S(=O)(=O)N2CCCC2)c1)Nc1ccccc1C(F)(F)F | 0.8% | . | -1.0% | 9.1% | 2.0% | -2.8%
Cc1cccc(C(=O)NCCC(=O)NCc2ccccc2Cl)c1 | 2.2% | . | 0.7% | 0.8% | 2.9% | -5.1%
COc1cc(SC)ccc1C(=O)OCC(=O)NC1CCCC1 | 23.9µM* | -3.6% | 1.1% | ? | ? | ?
Cc1cc(C)c(S(=O)(=O)NCCc2sc3nc(-c4ccc(F)cc4)nn3c2C)c(C)c1 | 0.0% | . | . | . | . | .
COc1cc(C2CC(c3ccccc3)=NN2c2ccccc2)ccc1OCC(=O)O (stereo not given) | 15.1µM* | . | 0.1% | 6.7% | 7.1% | 1.3%
CCOC(=O)c1cccc(NC(=O)c2cccs2)c1 | 21.3µM* | -10.7% | 26.8% | ? | ? | 17.6%
O=C(CSc1nnc(-c2ccccc2O)o1)N1CCc2ccccc2C1 | -17.0% | -47.5% | -2.0% | -29.2% | 0.1% | 27.1%
Cc1cccc(C2=N/C(=C\c3cccs3)C(=O)O2)c1 | 2.13µM* | 1.3% | -1.5% | 12.1% | 3.4% | 2.1%
Cc1nnc(SCC(=O)N2CCN(c3cccc(Cl)c3)CC2)n1C1CC1 | 3.1% | . | -2.1% | ? | -7.3% | -14.5%
CCCCCN(C(=O)CCC(=O)OCC(=O)N1CCCCC1)c1c(N)n(CCCC)c(=O)[nH]c1=O | 3.5% | . | -0.9% | -5.4% | 5.3% | 5.3%
COC(=O)c1ccc(/C=N/OCC(=O)NC2CCCC(C)C2C)cc1 (stereo not given) | -6.8% | -74.1% | -5.8% | -15.2% | -11.3% | -0.6%
